{"source": "PubChem BioAssay", "note": "A number with no mark means an inactive call. Calls of active or inactive are those of the source.", "data": [{"biological_target": "Luciferin 4-monooxygenase (Photinus pyralis) (UniProt P08659)", "sequence (P08659 whole entry, looked up)": "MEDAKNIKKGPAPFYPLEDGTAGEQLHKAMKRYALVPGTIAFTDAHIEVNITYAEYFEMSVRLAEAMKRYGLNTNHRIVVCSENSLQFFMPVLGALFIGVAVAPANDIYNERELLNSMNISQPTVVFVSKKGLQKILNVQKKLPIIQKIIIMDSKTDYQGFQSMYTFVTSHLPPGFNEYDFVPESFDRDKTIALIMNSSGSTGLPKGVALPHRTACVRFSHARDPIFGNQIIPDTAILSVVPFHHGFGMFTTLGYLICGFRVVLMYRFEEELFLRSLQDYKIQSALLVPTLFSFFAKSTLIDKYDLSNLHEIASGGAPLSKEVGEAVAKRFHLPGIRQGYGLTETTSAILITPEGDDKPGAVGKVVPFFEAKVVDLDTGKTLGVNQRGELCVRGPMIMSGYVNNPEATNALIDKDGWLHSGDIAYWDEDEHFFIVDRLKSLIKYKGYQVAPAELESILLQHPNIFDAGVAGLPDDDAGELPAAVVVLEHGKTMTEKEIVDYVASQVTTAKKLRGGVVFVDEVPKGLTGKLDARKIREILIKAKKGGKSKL", "assay": "firefly luciferase enzyme inhibitors, primary screen, biochemical, luminescence, purified enzyme, 2006 set (AID 1141);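 further: cell-free assay with purified firefly luciferase at 100 ng per well in PBS; test concentration not given here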", "conditions": "SteadyGlo luminescence, 30 min, higher = more signal, called active from +8 up or from −8 down", "values": [{"compound": "COc1cc(CO)ccc1OC(C)=O", "z-score": -0.743}, {"compound": "COc1ccc(C#Cc2ccc3c(c2)[C@]2(C(=O)N3)[C@H](c3ccc(O)cc3)N3[C@H](c4ccccc4)[C@H](c4ccccc4)OC(=O)[C@H]3[C@@H]2C(=O)N2CCCCCCC2)cc1", "z-score": -1.78}, {"compound": "CN1C=C(C(=O)OCCS(C)(=O)=O)C(C(=O)OCCS(C)(=O)=O)=CC(CCCO)=CC1C1CC1", "note": "(stereo not given)", "z-score": -0.0115}, {"compound": "COCCOC(=O)N1C(=O)[C@@]2(c3cc(C#CCC(C(=O)OC)C(=O)OC)ccc31)[C@H](c1ccc(O)cc1)N1[C@H](c3ccccc3)[C@H](c3ccccc3)OC(=O)[C@H]1[C@@H]2C(N)=O", "z-score": -0.78}, {"compound": "COc1ccc(NN2C(C(O)c3ccc(OC)c(OCc4ccccc4)c3)C=CC3C(=O)N(C4CCCCC4)C(=O)C32)cc1", "note": "(stereo not given)", "z-score": 1.16}, {"compound": "CC(C)N1CC=CC23O[C@@H]4C=CCOC(=O)[C@@H]4[C@H]2C(=O)N(CCO)[C@@H]3C1=O", "note": "(stereo not given in full)", "z-score": -0.0322}, {"compound": "O=C1c2ccccc2[C@@]2(Cc3ccccc3N(Cc3ccccc3)C2=O)[C@H](c2ccc(CO)cc2)N1C1CCCCC1", "z-score": 0.378}, {"compound": "CO[C@H]1O[C@H](CO)[C@@H](OC(=O)Nc2ccc3c(c2)OCO3)[C@H](OC(=O)Nc2ccccc2)[C@H]1OC(=O)Nc1ccccc1", "z-score": -0.546}, {"compound": "CC(C)C[C@@H]1NC(=O)[C@@H]2C[C@H](C(=O)NCCCCCC[N+](C)(C)C)[C@H](c3ccc(O)cc3)N2C1=O", "z-score": 0.0519}, {"compound": "N#Cc1ccc(NN2C(C(O)C3CCCCC3)C=CC3C(=O)N(c4ccccc4)C(=O)C32)cc1", "note": "(stereo not given)", "z-score": -0.394}, {"compound": "O=c1oc(-c2ccccc2)nc2cc(Br)ccc12", "z-score": "-9.5 (active)"}, {"compound": "COC(=O)[C@@]1(Cc2ccc(OC)cc2)[C@H]2c3cc(C(=O)N(C)C)n(Cc4c(OC)[nH]cc(C)c4=O)c3C[C@H]2CN1C(=O)c1ccccc1", "z-score": 0.151}, {"compound": "CC(C)NC(=O)[C@@H]1c2ccccc2C(=O)N(Cc2ccccc2)[C@H]1c1ccc(CO)cc1", "z-score": 0.413}, {"compound": "O=C1C=CC(=O)[C@@H]2CC(COc3ccccc3)=C3[C@@H](CCc4ccccc4)OB(O)C[C@@H]3[C@H]12", "z-score": -3.18}, {"compound": "C=CCC(OC(C)=O)[C@@H]1[C@@H](N(Cc2cccc3ccccc23)C(=O)c2cccc3ccccc23)c2cc(OCCCO)ccc2N1C(=O)c1ccc2ccccc2n1", "note": "(stereo not given in full)", "z-score": 1.01}, {"compound": "O=C1[C@]2(CO)C=C(Br)[C@@H](C[C@@H]2c2ccccc2)[C@@]12CO2", "z-score": 0.969}, {"compound": "COCC1=C2[C@@H](CCc3ccccc3)OB(O)C[C@@H]2[C@@H]2C(=O)N(Cc3ccccc3)C(=O)[C@@H]2C1", "z-score": -0.683}, {"compound": "CCOC(=O)C1=CC[C@@H](c2ccccc2)N(S(=O)(=O)c2ccc(C)cc2)[C@H]1C(=O)OCC", "z-score": 0.693}, {"compound": "Cc1ccccc1C(O)C1C=CC2C(=O)N(C)C(=O)C2N1Nc1ccccc1", "note": "(stereo not given)", "z-score": 0.292}, {"compound": "C=CCC(OC(C)=O)[C@@H]1[C@@H](N(Cc2ccc(-c3ccccc3)cc2)C(=O)Cc2ccc(OC)cc2)c2cc(OCCCO)ccc2N1C(=O)c1ccc2ccccc2n1", "note": "(stereo not given in full)", "z-score": -0.592}, {"compound": "CCN(CC)c1ccc(N2CC=CC34O[C@@H]5C=CCCOC(=O)C5[C@H]3C(=O)N(CCCCCO)[C@@H]4C2=O)cc1", "note": "(stereo not given in full)", "z-score": -1.29}, {"compound": "C[C@]1(C(=O)NCc2ccccc2)c2ccccc2C(=O)N(Cc2ccc(OC(F)(F)F)cc2)[C@H]1c1ccc(CO)cc1", "z-score": 0.882}, {"compound": "CC(=O)Nc1cc(Br)ccc1C(=O)O", "z-score": -0.592}, {"compound": "COC(=O)C[C@H]1O[C@]2(C(=O)N(Cc3ccccc3)c3ccc(NC(C)=O)cc32)[C@@H](C)[C@@H]1[Si](C)(C)c1ccc(OC)cc1", "z-score": 0.531}, {"compound": "COCCOC(=O)N1C(=O)[C@@]2(c3cc(C#CCC(C(=O)OC)C(=O)OC)ccc31)[C@H](C(=O)N1CCN(c3ncccn3)CC1)[C@H]1C(=O)O[C@H](c3ccccc3)[C@H](c3ccccc3)N1[C@@H]2c1ccc(OCCO)cc1", "z-score": -0.59}, {"compound": "O=c1cccc(C=Cc2ccccc2)o1", "z-score": 1.35}, {"compound": "CCCCC(CC)C(O)C1C=CC2C(=O)N(c3ccccc3)C(=O)C2N1Nc1ccccc1", "note": "(stereo not given)", "z-score": -0.15}, {"compound": "COc1ccc([Si](C)(C)[C@@H]2[C@@H](CC(=O)N(CCO)Cc3ccccc3)O[C@]3(C(=O)N(C)c4ccccc43)[C@H]2C)cc1", "z-score": 0.0071}, {"compound": "CC(C)C[C@@H]1NC(=O)[C@H]2C[C@@H](C(=O)NCCCCCNC(=O)CS)[C@@H](c3cccc(OCCO)c3)N2C1=O", "z-score": -1.15}, {"compound": "O=C(OCCF)C1=CCC(c2cccc(Cl)c2)O1", "note": "(stereo not given)", "z-score": 0.08}, {"compound": "O=C(O)[C@@]1(Cc2ccccc2)N=C(c2ccc(OCCCO)cc2)O[C@H]1c1ccccc1", "z-score": 1.16}, {"compound": "CO[C@H]1O[C@H](CO)[C@@H](OC(=O)Nc2ccc(Oc3ccccc3)cc2)[C@H](OC(=O)Nc2ccccc2)[C@H]1OC(=O)Nc1ccccc1", "z-score": -0.923}, {"compound": "O=C(CS)NCCCCCCNC(=O)[C@H]1C[C@H]2C(=O)NCC(=O)N2[C@H]1c1ccc(O)cc1", "z-score": -0.199}, {"compound": "COCCOC(=O)N1C(=O)[C@@]2(c3cc(C#CCCO)ccc31)[C@H](c1ccc(O)cc1)N1[C@H](c3ccccc3)[C@H](c3ccccc3)OC(=O)[C@H]1[C@@H]2C(N)=O", "z-score": 0.028}, {"compound": "CC(C)(C)N1CC=CC23O[C@@H]4/C=C\\CCCOC(=O)C4[C@H]2C(=O)N(CCO)[C@@H]3C1=O", "note": "(stereo not given in full)", "z-score": 0.885}]}]}
